The values below come from PubChem BioAssay (NCI).

Among the test systems are T-47D breast; BT-549 breast; MDA-MB-435 melanoma; SW-620 colon; MCF7 breast; HCT-116 colon; KM12 colon; HCC-2998 colon.
Holding throughout (assay): NCI-60 one-dose screen, 48 h (100 = growth as untreated, 0 = no growth, -100 = all killed)
What all share (settings): 10 µM unless noted

Compounds without any hit were thinned out: in the full panel of roughly 83,000, 20% have a hit.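 In brief: 96-well plates, 48 h treatment, single concentration, percent growth endpoint.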 Unmarked numbers belong to inactive results. Calls of active or inactive are those of the source. Rule for the calls: active = growth percent below 10; inactive = the rest.

In the case of `COc1cc(Cl)cc(-c2nn(C(=O)NS(=O)(=O)c3ccccc3)cc2-c2ccncc2)c1`, the growth was 92.5% with T-47D breast; 36.9% in the experiment with BT-549 breast; 91% with MDA-MB-435 melanoma; 114% with SW-620 colon; 99.8% in the experiment with MCF7 breast; 93.7% with HCT-116 colon. Also, in the experiment with KM12 colon, the growth was 102%.
For the compound `COc1ccc(/C=C2\N=C(Nc3ccccc3)N(NC(=O)c3ccccn3)C2=O)cc1`, the growth in the experiment on T-47D breast is 63.6%; in the experiment with BT-549 breast, 94.1%; in the experiment with MDA-MB-435 melanoma, 98.7%; with SW-620 colon, 102%; in the experiment with MCF7 breast, 87.5%; in the experiment on HCT-116 colon it was 90.1%. Besides, the growth with HCC-2998 colon is 105%; in the experiment on KM12 colon it was 96.1%.
On to `CCCCCCCCCCCCCCCCCCNC(=S)N/N=C/c1ccc(OC)c(OC)c1`, for which the growth with T-47D breast was 95.8%; in the experiment with BT-549 breast it was 79.9%; in the experiment with MDA-MB-435 melanoma it was 97.4%; with SW-620 colon it was 99.2%; in the experiment on MCF7 breast, 96.8%; with HCT-116 colon it was 96.9%. Further, the figures for the growth in the experiment on HCC-2998 colon and in the experiment with KM12 colon were 101% and 97.1%, respectively.
Turning to `COc1ccc2nc3cc(Cl)ccc3c(Nc3ccc(O)c(CN4CCCC4)c3)c2c1`, the growth in the experiment with T-47D breast was 35.8%; in the experiment on BT-549 breast it was 79.2%; in the experiment with MDA-MB-435 melanoma it was -61.5% (active); with SW-620 colon it was -65.7% (active); in the experiment on MCF7 breast it was 43.4%; in the experiment on HCT-116 colon, -45% (active). In the experiment on KM12 colon, the growth is 19.2%.
Turning to `O=C(Nc1ccc(C(=O)/C=C/c2ccc(N3CCOCC3)cc2)cc1)Nc1ccc([N+](=O)[O-])cc1`, the growth in the experiment on T-47D breast is 72.8%; with BT-549 breast, 108%; in the experiment on MDA-MB-435 melanoma it was 96%; in the experiment with SW-620 colon, 99.7%; in the experiment on MCF7 breast, 76.3%; in the experiment on HCT-116 colon, 97.3%. Besides, the growth with KM12 colon is 89.4%.
For the compound `CC(C)CCSc1nc(N)nc2nc[nH]c12`, the growth with T-47D breast was 89.1%; in the experiment with BT-549 breast it was 140%; in the experiment with MDA-MB-435 melanoma, 116%; in the experiment with SW-620 colon, 113%; in the experiment with MCF7 breast, 96.1%; in the experiment on HCT-116 colon it was 92.9%. Besides, the figures for the growth in the experiment on HCC-2998 colon and in the experiment with KM12 colon were 101% and 92.6%, respectively.
Regarding `CCC(Br)(CC)C(=O)c1ccc(OCC(=O)O)c(Cl)c1Cl`, the growth in the experiment with T-47D breast was 112%; in the experiment with BT-549 breast it was 79.1%; with MDA-MB-435 melanoma it was 101%; in the experiment with SW-620 colon it was 112%; with MCF7 breast, 92.8%; in the experiment with HCT-116 colon, 102%. The growth in the experiment with HCC-2998 colon was 91.5%; in the experiment on KM12 colon it was 103%.
Regarding `O=C1/C(=C\c2cccn2Cc2ccccc2)c2ccccc2N1c1c(Cl)cccc1Cl`, the growth was -35.7% (active) with T-47D breast; 81% in the experiment with BT-549 breast; 91% in the experiment on MDA-MB-435 melanoma; 85.7% in the experiment on SW-620 colon; 6.23% (active) in the experiment with MCF7 breast; 27.1% in the experiment with HCT-116 colon. Further, the growth is 22.1% in the experiment with HCC-2998 colon and 4.07% (active) in the experiment with KM12 colon.
On to `NC1=NC(=O)NC1(c1ccccc1)c1ccccc1`, for which the growth in the experiment on T-47D breast is 80.3%; with BT-549 breast, 131%; with MDA-MB-435 melanoma, 104%; with SW-620 colon it was 99.2%; in the experiment with MCF7 breast, 99.8%; in the experiment on HCT-116 colon, 99.9%. Moreover, the growth with KM12 colon is 103%.
With `O=C1Nc2ccccc2/C1=C/C(=O)c1ccc(N2CCOCC2)cc1`, the growth with T-47D breast is 81.1%; in the experiment on BT-549 breast it was 97%; with MDA-MB-435 melanoma, 96%; with SW-620 colon, 51.6%; in the experiment with MCF7 breast, 79.5%; in the experiment with HCT-116 colon, 92.2%. Besides, the growth in the experiment with KM12 colon was 105%.
In the case of `CC[C@]1(O)CC2CN(CCc3c([nH]c4ccccc34)[C@@](C(=O)OC)(c3cc4c(cc3OC)N(C=O)[C@H]3[C@@](O)(C(=O)OC)[C@H](OC(C)=O)[C@]5(CC)C=CCN6CC[C@]43[C@@H]65)C2)C1` (stereo partly drawn), the growth is 91% in the experiment with T-47D breast; 15.7% with BT-549 breast; -25.7% (active) in the experiment with MDA-MB-435 melanoma; 24% with SW-620 colon; 21.9% with MCF7 breast; 5.51% (active) in the experiment with HCT-116 colon. Further, the growth in the experiment with HCC-2998 colon is 0.206% (active); with KM12 colon it was -30.7% (active).
With `O=C(Nc1cccc2cccnc12)c1cc(C(=O)c2ccc(Cl)cc2)n2ccc(-c3ccncc3)cc12`, the growth is 95.7% with T-47D breast; 93.9% in the experiment on BT-549 breast; 97.6% with MDA-MB-435 melanoma; 90.6% with SW-620 colon; 98.3% in the experiment with MCF7 breast; 101% in the experiment with HCT-116 colon. In addition, in the experiment on KM12 colon, the growth was 108%.
In the case of `CCN(CC)c1ccc2cc(NC(=O)OCCNC(=O)CCNC(=O)[C@H](CC(C)C)NC(=O)C(C)(C)NC(=O)C(C)(C)NC(=O)[C@H](CC(C)C)NC(=O)CCNC(=O)C(C)(C)NC(=O)[C@H](CC(C)C)NC(=O)CCNC(=O)[C@@](C)(CC)NC(=O)[C@H](C)NC(=O)CCNC(=O)C(C)(C)NC(=O)[C@H](C)NC(=O)[C@@H]3CCCN3C(=O)[C@@](C)(CC)NC(=O)[C@H](Cc3ccccc3)NC(=O)C3CCCN3C(=O)C(C)(C)NC(=O)C3CCCN3C(=O)C(C)(C)NC(C)=O)c(=O)oc2c1` (stereo partly drawn), the growth in the experiment with T-47D breast is -71.4% (active); with BT-549 breast, -93.3% (active); in the experiment on MDA-MB-435 melanoma, -76.2% (active); in the experiment on SW-620 colon, -77.4% (active); with MCF7 breast, -88.2% (active); in the experiment with HCT-116 colon, -91.2% (active). Moreover, the growth in the experiment on KM12 colon is -98.5% (active).
In the case of `O=C1Nc2ccccc2/C1=C/C(=O)c1ccc(N2CCCCC2)cc1`, the growth in the experiment with T-47D breast was 59.9%; in the experiment on BT-549 breast it was 90.8%; in the experiment with MDA-MB-435 melanoma, 88.2%; in the experiment with SW-620 colon it was -22.7% (active); with MCF7 breast, 68.9%; in the experiment with HCT-116 colon, 92.7%. The growth in the experiment with KM12 colon was 90.5%.
Turning to `COc1cc2c(O)n(CCCN3CCOCC3)c3c4cnc5cccc(c(=O)c3c2cc1OC)c54`, the growth in the experiment on T-47D breast was 18.6%; in the experiment on BT-549 breast, 57.9%; in the experiment on MDA-MB-435 melanoma, 47.2%; in the experiment with SW-620 colon, 34.9%; in the experiment with MCF7 breast it was 14.5%; with HCT-116 colon, 27.9%. Also, the growth in the experiment with KM12 colon was 46.3%.
For `Cc1cc(C)c(S(=O)(=O)/N=c2/n(-c3ccccc3)nc3n2CCN3C2=NCCN2)c(C)c1`, the growth with T-47D breast is 77.8%; with BT-549 breast, 73.8%; in the experiment with MDA-MB-435 melanoma, 69.5%; in the experiment on SW-620 colon, 84.8%; in the experiment on MCF7 breast, 90.8%; with HCT-116 colon, 55.7%. Moreover, the growth in the experiment on KM12 colon is 85.4%.
